Assay outcomes (PubChem BioAssay)
Pf growth 96h = P. falciparum growth inhibition at 96 hour, primary screen for plastid delayed-death inhibitors; P. falciparum luciferase reporter growth, 96 h; Potency, µM (highest dose often 28.7 µM), for the others: at the top dose activity change, negative = inhibition, actives largely listed as inhibitors; actives 6.9% (n = 320,000); AID 504834; note: potency is the fitted concentration of half-maximal effect
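Delayed-death screen, second-generation endpoint: infected erythrocytes, 2% hematocrit, 0.05% parasitemia final; 96 hours at 37 C, 5% CO2; luciferase detection reagent; luminescence decrease equals reduced growth.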
Sm TGR block = blocks Schistosoma mansoni thioredoxin glutathione reductase; Q962Y6; purified TGR, DTNB reduction, TNB absorbance 405 nm; Potency, µM (series often up to 114 µM), inactives show at the highest dose activity change, negative = inhibition, actives largely listed as inhibitors; actives 3% (n = 360,000); note: potency is the fitted concentration of half-maximal effect; nearly all actives have a fitted effect of over 60% in size
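TGR 20 nM + NADPH 100 uM (dispensed conc.), cpd preinc 15 min RT; start with NADPH (500 uM addition) then DTNB (15 mM addition). Kinetic TNB absorbance, 405 nm filter. Four-parameter Hill fit across titration.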
Pf growth 48h = inhibits P. falciparum growth in the first generation, 48 h; Potency, µM (series often up to 28.7 µM), for the others: at the top dose activity change, negative = inhibition, hits mostly inhibitors; actives 5.9% (n = 310,000); P. falciparum luciferase growth in erythrocytes, 48 h; note: potency is the fitted concentration of half-maximal effect
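Read-out is firefly luciferase luminescence from an integrated reporter in P. falciparum, so falling signal marks reduced parasite growth. Infected erythrocytes were at 2% hematocrit and 0.1% parasitemia (final) in Albumax-supplemented RPMI 1640.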
FBPA Giardia inh = inhibitors of Giardia lamblia fructose-1,6-bisphosphate aldolase; A8B2U2; purified Giardia FBPA; Potency, µM (titrated, usually from 59.6 µM), for the others: at the highest dose activity, negative = inhibition, hits mostly inhibitors; actives 0.71% (n = 290,000); note: potency is the fitted concentration of half-maximal effect; nearly all actives have a fitted effect of over 55% in size
Target sequence (A8B2U2 whole entry, looked up): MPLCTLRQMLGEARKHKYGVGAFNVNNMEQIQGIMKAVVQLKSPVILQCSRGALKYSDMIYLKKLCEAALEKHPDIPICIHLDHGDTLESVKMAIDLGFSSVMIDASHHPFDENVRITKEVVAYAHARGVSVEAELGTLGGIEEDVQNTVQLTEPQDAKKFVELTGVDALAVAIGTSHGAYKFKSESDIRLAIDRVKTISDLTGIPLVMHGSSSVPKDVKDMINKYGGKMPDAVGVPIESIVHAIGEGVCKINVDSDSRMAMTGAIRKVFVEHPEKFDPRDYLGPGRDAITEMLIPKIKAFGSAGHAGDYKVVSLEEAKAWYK
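Giardia FBPA (40 nM reagent) was preincubated 10 min at RT with compound (up to 57.5 uM final), then substrate plus GAPDH/TPI/NAD/arsenate coupling system with diaphorase/resazurin was added; resorufin fluorescence (525/598 nm) was read after 20 min.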
HCMV inh = blocks human cytomegalovirus replication. activity change, negative = inhibition, % at 57.5 µM. actives 4.5% (n = 410,000). HFF cells, HCMV-luciferase reporter, 72 h; active compounds read low. AID 1259415; in the data active = activity change below about -60%; inconclusive = no clear call, values can overlap the other calls; inactive = above about -39%
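Inhibition of viral replication was scored as loss of reporter luminescence in HFFs infected with HCMV-luciferase (MOI 1 PFU/cell) for 72 h; compounds tested at 2 doses, normalized to buffer and Salinomycin controls.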
An asterisk follows results filed as active; ? = inconclusive; nt = not tested or not shown. Compounds with a hit are over-represented: about 14% of the library has one in this group of screens. Unless noted, calls come from the whole dose curve; as a rule, active = well fitted curve in the direction sought with a large enough effect; inconclusive = small, poorly fitted or top-dose-only effect, or another doubt; inactive = no such curve, though single readings can be large; an effect the other way counts as inactive or inconclusive. % is set by controls: 0 for no effect and ±100 for the full control effect.

SMILES	Pf growth 96h	Sm TGR block	Pf growth 48h	FBPA Giardia inh	HCMV inh
O=C(NC(=S)Nc1ccc(-c2ccccc2)cc1)c1ccccc1	nt	nt	nt	nt	32
O=C(/C=C/c1ccc2ccccc2n1)N1CCN(S(=O)(=O)c2ccccc2F)CC1	?	-9%	?	-1%	-97*
CCc1ccccc1NC(=S)/N=C(\N)Nc1nc(C)c2cc(C)ccc2n1	?	-2%	2.9µM*	0%	?
CCCc1cc(-c2[nH]ncc2-c2ccc3c(c2)OCCCO3)c(O)cc1O	13µM*	0%	?	2%	39
CCCCN(CC)Cc1c(C)[nH]c2c(ccc3ccccc32)c1=O	-10%	-16%	?	0%	57
N#CC1=C2SCN(Cc3ccco3)CN2C(=O)CC1c1ccc(Cl)cc1 (centres undefined)	?	-3%	?	?	-2
CC(=O)c1ccc(N2CCN(C(=O)c3ccc(-c4ccccc4)cc3)CC2)cc1	?	-4%	-15%	3%	-66*
COC(=O)CCC(=O)N(CCN(C(=O)CCC(=O)OC)c1ccccc1)c1ccccc1	?	5%	-2%	6%	-95*
COc1ccc(-c2nc3ccc(Br)cn3c2Cc2ccccc2)cc1OC	nt	nt	nt	nt	-65*
Cc1ccccc1C(=O)/C(C#N)=N/Nc1c(C)n(C)n(-c2ccccc2)c1=O	12%	-10%	1.7µM*	?	-88*
COc1cccc(NC(=O)N(C)C[C@H]2Oc3cc(C#Cc4ccncc4)ccc3S(=O)(=O)N([C@H](C)CO)C[C@H]2C)c1	nt	nt	nt	nt	-109*
Oc1ccc(O)c(-c2cnns2)c1	?	79µM*	?	-3%	?
Cc1ccsc1C(=O)C1CCCN(Cc2cnn(C)c2)C1 (centres undefined)	?	1%	-1%	0%	23
Cc1cc(C)c(Cn2c(=O)n(-c3ccccc3Cl)c(=O)c3c(C)c(C(=O)N(C)C)sc32)c(C)c1	nt	6%	nt	nt	14
CCOC(=O)Cn1c(-c2cccnc2)nc(-c2ccccc2)c1-c1ccccc1	2.3µM*	-4%	4.1µM*	18%	?
C[N+]1(CCCOC(=O)C2(c3ccccc3)CCCC2)CCOCC1	?	1%	12µM*	3%	-27
COCCNC(=S)Nc1ccc2nc(N3CCN(C)CC3)cc(C)c2c1	-75%	40µM*	0%	-3%	71
CC1=C(C(=O)N(C(C)C)C(C)C)CC(CC(=O)NCc2cccs2)C(=O)N1Cc1ccccc1 (centres undefined)	nt	nt	nt	nt	-7
COc1ccc(-c2c(S(=O)(=O)c3ccccc3)cnn2-c2ccccc2)cc1	6.6µM*	11%	?	6%	?
CCCCN(C=O)c1c(CC)nc2ccc(C(=O)NCCCn3ccnc3)cn12	nt	nt	nt	nt	-7
CC1(C)Oc2ccc(C(=O)Nc3ccccc3)cc2N(CC#N)C1=O	2.9µM*	-12%	-5%	-7%	-6
Cc1ccccc1N1C(=O)CC(Nc2ccc3c(c2)OCO3)C1=O (centres undefined)	12%	?	18%	-21%	-3
CCOc1cc2c(cc1/C=C/c1noc(C)c1[N+](=O)[O-])OC(C)C2 (centres undefined)	?	-1%	-10%	-5%	-61*
Cc1ccc(NS(=O)(=O)c2ccc3[nH]c4c(c3c2)CCCCCC4)cc1Cl	nt	0%	nt	nt	-83*
COc1ccc(NC(=O)CSCC(=O)N(C)Cc2ccc3c(c2)OCCO3)cc1	?	-17%	?	nt	44
SMILES	Pf growth 96h	Sm TGR block	Pf growth 48h	FBPA Giardia inh	HCMV inh
CCc1nnc(NC(=O)C2CC(=O)N(CCc3ccc(F)cc3)C2)s1 (centres undefined)	?	-2%	9%	2%	-64*
CC1Cc2ccccc2N1C(=O)CN1CCC(n2nnc3cc(C(F)(F)F)ccc32)CC1 (centres undefined)	?	3%	nt	1%	-39
O=C(O)CCCCCN1C(=O)C2CCCCC2C1=O (centres undefined)	9.3µM*	1%	4%	2%	13
COc1cc(/C=C2\SC(N)=NC2=O)ccc1O	68%	-28%	13%	1%	-75*
COC(=O)[C@@H]1C[C@@]2(O)[C@@H](O)[C@@H](O)[C@@H](O)C[C@H]2N1Cc1ccc(C(C)(C)C)cc1	nt	nt	nt	6%	nt
CCNC(=S)N1CCN(Cc2ccc3c(c2)OCO3)CC1	?	16%	20%	5%	-22
O=C(N/N=C/c1ccc(Br)o1)c1ccc2c(c1)OCCO2	8%	-23%	57%	-14%	4
Fc1ccc(-c2cn3cc(Cc4ccccc4Cl)sc3n2)cc1	nt	3%	nt	nt	99
CC(=O)Nc1sc(N/N=C/c2ccc(C)cc2)nc1-c1ccc(C)cc1	?	-13%	?	-11%	-11
COc1ccc(-n2nc3c(c2NC(=O)c2ccco2)CS(=O)(=O)C3)cc1	?	45µM*	18%	-1%	-5
C=C(C)CSc1nc2sc3c(c2c(=O)n1-c1ccc(C)cc1)CCN(C)C3	0.93µM*	-32%	1.3µM*	-26%	-36
O=S(=O)(c1ccc(F)cc1)N1CCN(C(=S)NCc2ccccc2)CC1	?	8%	?	-2%	?
CCc1cc(=O)oc2cc(C)cc(OC(C)C(=O)NCc3cccnc3)c12 (centres undefined)	?	-5%	?	3%	0
N#CC(C(=O)Nc1cccc(Cl)c1)=C1Nc2ccccc2N1	-12%	-1%	15%	-23%	?
COCCn1c(SCC(=O)Nc2ccccc2)nc2c(oc3ccccc32)c1=O	-8%	3%	-6%	4%	-17
c1ccc(-c2cc3c(Nc4cccnc4)nccc3[nH]2)cc1	nt	nt	nt	nt	11
CCC1(C)NC(=O)N(CC(=O)Nc2sc3c(c2C(=O)OC)CCCCC3)C1=O (centres undefined)	2%	-1%	18%	-5%	-12
NC(=O)C1CCN(C(=S)c2ccc(-c3ccc(Br)cc3)o2)CC1	-32%	-29%	170%	3.5µM*	61
CC(=O)Oc1cccc(N2C(=O)c3cccc4c([N+](=O)[O-])ccc(c34)C2=O)c1	-2%	1%	26%	2%	-94*
